Source: PubChem BioAssay
Hits are enriched below; roughly 2.9% of the tested compounds scored in any of these assays.
KLK7 zymogen act: activates the human kallikrein-7 zymogen | P49862 | purified proKLK7, EDANS-DABCYL substrate fluorescence; 100% is mature enzyme control, 0% vehicle | activation, % at 7 µM | 370,000 tested, 0.9% active | AID 652039;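 active = activation above the mean of all tested compounds plus 3 SD, computed per campaign excluding outliers beyond control limits, cut at about 13% in these data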
PLCb3 inh: blocks human PLC-beta3 enzyme activity; AID 720704; Purified PLC-beta3, fluorogenic substrate, fluorescence; 370,000 tested, 0.18% active; inhibition, % at 12.2 µM; in the data active = inhibition above about 11%
ADAM17 inh: inhibitors of human ADAM17. recombinant ADAM17, EDANS/DABCYL FRET peptide cleavage. inhibition, % at 6.95 µM. P78536. 370,000 tested, 0.83% active;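 active = inhibition above the mean of compounds lying between control limits plus 3 SD, set per campaign, cut at about 8.5% in these data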
PLCg1 inh: inhibitors of human phospholipase C gamma1 | purified PLC-gamma1, fluorogenic substrate, fluorescence | inhibition, % at 12.2 µM | 370,000 tested, 0.84% active | AID 720700
ADAM10 inh: inhibitors of human ADAM10; 370,000 tested, 0.62% active; inhibition, % at 7 µM; O14672; recombinant ADAM10, EDANS/DABCYL FRET peptide cleavage, 3 h;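 active = inhibition above a per-campaign cutoff equal to the mean of compounds falling between control-based bounds plus 3 SD, cut at about 20% in these data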
ADAM10 confirm: confirmation of inhibitors of human ADAM10; shares compounds with ADAM10 inh; ADAM10 QFRET peptide cleavage, EDANS fluorescence; inhibition, % at 6.95 µM; 2,100 tested, 1% active; AID 743208;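 active = inhibition above about 20% chosen separately for each screening run, limit read from the data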
ADAM17 counter: counter-screen for ADAM10 exosite inhibitors: inhibitors of human ADAM17. 2,100 tested, 0.5% active. inhibition, % at 6.95 µM. AID 743214. shares compounds with ADAM10 inh. ADAM17 QFRET peptide cleavage, EDANS fluorescence;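 active = mean triplicate inhibition above the solvent-only control wells' mean plus 3 SD, cut at about 12% in these data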
ADAM10 ctr: inhibits human ADAM10 in ADAM17 exosite counter-screen; inhibition, % at 6.95 µM; recombinant ADAM10, EDANS/DABCYL FRET peptide cleavage, 3 h; AID 743256; shares compounds with ADAM17 inh; 2,900 tested, 47% active;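 active = mean inhibition over the triplicate runs exceeds the activity threshold set in the earlier primary screen, cut at about 20% in these data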
ADAM17 confirm: confirmation of inhibitors of human ADAM17. shares compounds with ADAM17 inh. recombinant ADAM17, EDANS/DABCYL QFRET peptide cleavage. inhibition, % at 6.95 µM. 2,900 tested, 65% active. AID 743257;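 active = mean inhibition across replicates above the hit cutoff set in the primary screen, cut at about 8.5% in these data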
PLCg1 ctr: inhibits human PLC-gamma1 in PLC-beta3 counter-screen; shares compounds with PLCg1 inh; AID 743258; purified PLC-gamma1, fluorogenic substrate, fluorescence; inhibition, % at 12.3 µM; 3,300 tested, 3.1% active
PLCbeta3 conf: confirmation of human PLC-beta3 inhibitors | 3,300 tested, 1% active | purified PLC-beta3, fluorogenic substrate fluorescence | inhibition, % at 12.3 µM | shares compounds with PLCg1 inh | AID 743261; in the data active = inhibition above about 11%
Large screens that a line does not name were inactive (follow-up assays come after a bar, where shown). Cut-off read from the data, not from the text of the source, unless noted: active = inhibition above about 9.5%; inactive = the rest.

CSCCC(c1nnnn1Cc1ccccc1)N1CCC2(CC1)C(=O)NCN2c1ccccc1 (stereo not given)	ADAM17 inh 11, PLCg1 inh 11 | ADAM10 ctr inactive | ADAM17 confirm inactive | PLCg1 ctr inactive | PLCbeta3 conf inactive
CCC(c1nnnn1-c1ccc(OC)cc1)N1CCC2(CC1)C(=O)NCN2c1ccccc1 (stereo not given)	none
CCCCNC(=O)c1c(N)n(CCCOC)c2nc3ccccc3nc12	none
COC(=O)C1=C(c2ccc(OCc3ccccc3)cc2)C[C@@H]2CC[C@H]1N2C(=O)NCc1ccc(C(C)(C)C)cc1	none
COc1ccc(Cn2c(N)c(C(=O)NCc3ccco3)c3nc4ccccc4nc32)cc1OC	none
COc1ccc(-n2nnnc2C(c2cc3ccccc3o2)N2CCC(n3c(=O)[nH]c4ccccc43)CC2)cc1 (stereo not given)	ADAM17 inh 9.6 | ADAM10 ctr 28 | ADAM17 confirm 13
CC1=Nc2ccccc2/C1=C/c1c(O)[nH]c(=O)[nH]c1=O	none
CC1=CC(C)CC(C)OC(=O)CC(c2ccc(O)cc2)NC(=O)C(Cc2c(Br)[nH]c3ccccc23)N(C)C(=O)C(C)NC(=O)C(C)C1 (stereo not given)	ADAM17 inh 8.9, ADAM10 inh 25 | ADAM10 confirm inactive | ADAM17 counter inactive | ADAM10 ctr 30 | ADAM17 confirm 18
COC(=O)C1=C(c2ccc(F)cc2OCc2ccccc2)C[C@@H]2CC[C@H]1N2C(=O)NCc1ccc([N+](=O)[O-])cc1	ADAM17 inh 9.0 | ADAM10 ctr 30 | ADAM17 confirm 20
O=c1[nH]c2ccccc2n1C1CCN(C(c2cccs2)c2nnnn2Cc2ccccc2)CC1 (stereo not given)	ADAM17 inh 11 | ADAM10 ctr 38 | ADAM17 confirm 18
Oc1ccc(O)c2c1C1(Cl)C(Cl)=C(Cl)C2(Cl)C1(Cl)Cl	ADAM17 inh 15, ADAM10 inh 41 | ADAM10 confirm inactive | ADAM17 counter inactive | ADAM10 ctr 29 | ADAM17 confirm 14
O=C(N/N=C/c1c(O)n(-c2ccccc2)c(=S)[nH]c1=O)c1ccccc1	none
O=C(c1cc2c(s1)CCCCCC2)N1CCC2(CC1)OCCO2	ADAM17 inh 8.7 | ADAM10 ctr inactive | ADAM17 confirm 12
Cc1ccc(C2N(c3cc(C)on3)C(=O)C3CCCN32)cc1 (stereo not given)	none
Cc1cc(O)c2c(c1)OC(C)(C)C1=C2CC(C)CC1 (stereo not given)	ADAM17 inh 12 | ADAM10 ctr 30 | ADAM17 confirm 14
O=c1[nH]c(=O)n(CCC2=CCCCC2)c(O)c1C=NCCCn1ccnc1	none
COc1ccc(C2CC(c3c(O)n(CCc4ccccc4)c(=O)[nH]c3=O)=NN2)cc1OC (stereo not given)	none
COc1ccc(CC(=O)N2C[C@H]3C[C@@H](C2)c2cccc(=O)n2C3)cc1	none
O=c1[nH]c2ccccc2n1C1CCN(C(c2ccccc2OC(F)(F)F)c2nnnn2Cc2ccccc2)CC1 (stereo not given)	ADAM17 inh 12 | ADAM10 ctr 42 | ADAM17 confirm 20
O=C(C1CCCN(S(=O)(=O)c2cccc3nsnc23)C1)N1CCC2(CC1)OCCO2 (stereo not given)	none
O=C1CC=C2C3CC4N(CCC45c4cc(O)c(O)cc4N1C25)CC3=CCBr (stereo not given)	none
COc1ccc(-n2nnnc2C(CCc2ccccc2)N2CCC3(CC2)C(=O)NCN3c2ccccc2)cc1 (stereo not given)	ADAM17 inh 12, ADAM10 inh 28 | ADAM10 confirm inactive | ADAM17 counter inactive | ADAM10 ctr 33 | ADAM17 confirm 18
COc1ccc(-c2cc(C(F)(F)F)n3nc(C(=O)N4CCC5(CC4)OCCO5)cc3n2)cc1OC	none
O=C(CCCCCn1c(=S)[nH]c2ccccc2c1=O)N1CCC2(CC1)OCCO2	none
CC(C)c1ccc(-n2c(O)c(C=NC(CCS(C)=O)C(=O)O)c(=O)[nH]c2=S)cc1 (stereo not given)	ADAM17 inh 9.2 | ADAM10 ctr inactive | ADAM17 confirm inactive
COc1ccc(C(=O)Nc2cccc(S(=O)(=O)NCc3ccco3)c2)cc1	ADAM17 inh 8.7 | ADAM10 ctr 23 | ADAM17 confirm 15
COC(=O)C1=C(c2ccc(-c3ccccc3)c(F)c2)C[C@@H]2CC[C@H]1N2C(=O)NCCOc1ccccc1	ADAM17 inh 18, PLCg1 inh 10, ADAM10 inh 38 | ADAM10 confirm inactive | ADAM17 counter inactive | ADAM10 ctr 38 | ADAM17 confirm 19 | PLCg1 ctr inactive | PLCbeta3 conf inactive
COc1ccc(NP(=O)(Oc2ccc(Cl)cc2)Oc2ccc(Cl)cc2)cc1OC	ADAM17 inh 12, ADAM10 inh 23 | ADAM10 confirm inactive | ADAM17 counter inactive | ADAM10 ctr 41 | ADAM17 confirm 17
COc1cc2oc(=O)c(CC(=O)N3C[C@H]4C[C@@H](C3)c3cccc(=O)n3C4)c(C)c2cc1Cl	none
CC(C)=CCc1c(O)cc2c(c1O)C(=O)CC(c1ccc(O)cc1)O2 (stereo not given)	ADAM17 inh 9.3 | ADAM10 ctr 37 | ADAM17 confirm 20
Cc1cccc(N2C(=O)/C(=C/c3ccc(CN(CCC#N)S(C)(=O)=O)o3)C(=O)NC2=S)c1	ADAM17 inh 9.1 | ADAM10 ctr inactive | ADAM17 confirm inactive
COc1ccc(OC)c(NP(=O)(Oc2ccccc2)Oc2ccccc2)c1	ADAM17 inh 10, PLCg1 inh 11, ADAM10 inh 32 | ADAM10 confirm inactive | ADAM17 counter inactive | ADAM10 ctr inactive | ADAM17 confirm inactive | PLCg1 ctr inactive | PLCbeta3 conf inactive
CC1(C)CC(=O)c2cc(OCC(=O)N3CCN(Cc4ccccc4)CC3)ccc2O1	none
